High-throughput results: PubChem, National Center for Advancing Translational Sciences (NCATS)
An excerpt weighted towards active compounds, which were near 19% of everything screened.
DT40 TDP1 no CPT: qHTS for Inhibitors of human tyrosyl-DNA phosphodiesterase 1 (TDP1): qHTS in cells in absence of CPT; actives 15% (n = 420,000); Potency, µM (highest dose often 46.2 µM), actives largely listed as inhibitors; DT40 Tdp1-/- hTDP1 cells, no CPT, ATP luminescence, 48 h; note: nearly all actives have a fitted effect of over 55% in size
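Growth of hTDP1-complemented DT40 Tdp1-knockout cells is measured by ATP luminescence after at least 48 hr compound exposure at 37 °C, with DMSO substituting for the 20 nM CPT used in the parallel screen.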
TDP1 cell CPT: DT40-hTDP1 cell growth loss with CPT | Potency, µM (doses to about 46.2 µM), most hits filed as inhibitors | AID 686979 | chicken DT40 Tdp1-/-;hTDP1 cells + 20 nM CPT, ATP luminescence, 48 h | actives 12% (n = 420,000); note: nearly all actives have a fitted effect of over 55% in size
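Chicken DT40 Tdp1-/- cells stably complemented with human TDP1 were seeded at 400 cells/well in medium containing 20 nM camptothecin, exposed to pin-transferred compounds, and grown at 37 °C for at least 48 hr. Viability was read as ATP luminescence.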
HT1080-NT tox: kills 2HG-producing HT-1080-NT fibrosarcoma cells; HT-1080-NT fibrosarcoma viability, CellTiter-Glo ATP luminescence, 48 h; actives 1.6% (n = 360,000); Potency, µM (highest dose often 46.1 µM), most hits filed as cytotoxic;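 note: NT is the 2HG producing partner of a matched IDH1 knockdown line; nearly all actives have a fitted effect of over 55% in size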
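Read-out is CellTiter-Glo luminescence after 10 minutes at room temperature, following 48 hours' compound treatment of HT-1080-NT cells (750 cells/well, RPMI, 5% FBS, 37 degrees C).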
IL-1B inflam inh: blocks inflammasome-driven IL-1 beta release. THP-1 LPS/ATP IL-1B secretion, AlphaLISA, 16 h; hits give low values. activity change, % at 57.5 µM. actives 4.7% (n = 360,000). AID 743279; in the data active = activity change below about -50%; inconclusive = mostly about -30% to -49%
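Secreted IL-1B measured by AlphaLISA bead assay after 16 h compound exposure of THP-1 cells; compounds (final up to 57.5 uM) added 1 h before LPS (250 ng/mL) and ATP (1.25 mM) stimulation; lower signal means less secretion.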
HT1080 IDH1KD tx: HT-1080 IDH1 knockdown cell toxicity (counter line) | HT-1080 IDH1 knockdown viability, ATP luminescence, 48 h | Potency, µM (titrated, usually from 46.1 µM), actives largely listed as cytotoxic | actives 2% (n = 360,000) | AID 686971
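Cytotoxicity counter-line: IDH1KD HT-1080, 48 h, CellTiter-Glo. Curves classed by r2, magnitude and activity.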
A number is an active result; n = inactive; u = inconclusive; x = not tested or not shown; ! = not confirmed by another sample; [ ] = dose if it differs, or a comment. Unless noted, calls come from the whole dose curve; as a rule, active = well fitted curve in the direction sought with a large enough effect; inconclusive = small, poorly fitted or top-dose-only effect, or another doubt; inactive = no such curve, though single readings can be large; an effect the other way counts as inactive or inconclusive.

SMILES | DT40 TDP1 no CPT | TDP1 cell CPT | HT1080-NT tox | IL-1B inflam inh | HT1080 IDH1KD tx
Cc1onc(-c2ccccc2)c1C(=O)Nc1nc(-c2ccc(F)c(F)c2)cs1 | 26µM | u | n | n | u
Cc1nc2ccc(-c3nc4ccccc4[nH]3)cc2[nH]1 | u | u | n | n | n
COc1ccc(Cl)cc1NC(=O)CSC1=Nc2ccccc2C2=NC(CC(=O)NC3CCCCC3)C(=O)N12 (stereo not drawn) | n | 18µM | x | x | x
CCOC(=O)c1sc(C)c2c(=O)n(Cc3ccc(Cl)cc3)c(C)nc12 | 16.4µM | 23.1µM | n | n | n
COc1ccc(CNC(=O)C(C)n2nc(C)c3sc4ccccc4c3c2=O)cc1OC (stereo not drawn) | 6.5µM | 6.5µM | x | x | x
CCc1nc2ccccc2c(C(=O)OCC(=O)C(C)(C)C)c1C | 18µM | u | n | n | n
COc1ccc(CNCC(O)(c2ccc(F)cc2)c2ccc(F)cc2)cc1OC | 16µM | u | u | u | u
COC(=O)c1ccc(N2C(=O)C3CC(C)=C(C)CC3C2=O)cc1 (stereo not drawn) | n | n | n | n | n
O=C(CSc1nnc(NC2CC2)s1)c1ccc[nH]1 | n | n | n | n | n
CSc1ccccc1OCc1cc(C(=O)NCC(C)Oc2cccnc2)no1 (stereo not drawn) | 16µM | u | n | n | n
COc1ccc(O)c(C(=O)N2CCC3(CC2)c2ccccc2[C@@H](NC(=O)c2ccccn2)[C@@H]3OC)c1 | n | n[9.04 µM] | x | x | x
C[C@@H]1CCCCO[C@H](CN(C)C(=O)c2ccccc2)[C@@H](C)CN([C@H](C)CO)C(=O)c2cc(NC(=O)c3ccncc3)ccc2O1 | n | n | n | n | n
N#Cc1c(-c2ccccc2)cc(-c2ccccc2)nc1SCC(=O)Nc1ccc(Cl)cc1 | n | n | x | x | x
CCCCCCC[n+]1ccc(/C=C/c2c(C)[nH]c3ccccc23)cc1 | 0.316µM | 0.316µM | x | x | x
O=C1c2ccccc2-c2onc3ccc(NCc4ccco4)c1c23 | 23.1µM | u | n | -96.9 | u
CC(Cc1cccc(C(F)(F)F)c1)NCCOC(=O)c1ccccc1 (stereo not drawn) | 18.4µM! | u | n | n | n
CCN(CC)CCSc1nnc2c3cc(F)ccc3n(Cc3ccccc3)c2n1 | u | u | n | -64 | u
Fc1ccc(-c2nnc(-c3ccc4ccccc4c3)o2)cc1 | n | n | n | n | n
CN(C)C(=O)c1ccc(-c2ccc3ncnc(Nc4ccccc4)c3c2)cc1 | 1.5µM | u | x | x | x
Cc1sc2ncnc(N3CCN(S(=O)(=O)c4ccc(F)cc4)CC3)c2c1C | 12µM | u | n | -57 | n
COC(=O)COc1cccc2c(=O)n(CC(=O)NCCc3ccccc3)ccc12 | n | n | n | n | n
COc1ccc(CCNC(=O)Cn2c(=O)cnc3ccccc32)cc1 | 23.1µM | u | u | n | u
Cc1cccc(Nc2nc(N)nc(CN3CCN(C)CC3)n2)c1 | n | n | n | n | n
COC(=O)[C@@]12CCCCN1[C@H](c1ccc(-c3ccc(F)cc3)cc1)[C@H]1C(=O)N(C)C(=O)[C@H]12 | 23µM | u | n | n | n
CCOc1ccccc1NC(=O)C1CCCN(S(=O)(=O)c2cccs2)C1 (stereo not drawn) | 23µM | 23µM | x | x | x
SMILES | DT40 TDP1 no CPT | TDP1 cell CPT | HT1080-NT tox | IL-1B inflam inh | HT1080 IDH1KD tx
COc1cc(/C=N/NC(=O)CNc2n[nH]c(=O)[nH]c2=O)ccc1OCc1ccccc1 | n | n | u | n | n
CCC(C)NC(=O)CCc1c(C)nc2c(c(C)nn2-c2ccc(C)cc2)c1C (stereo not drawn) | 7.3µM | 15µM | x | x | x
Cn1nc(-c2ccc(Cl)cc2)c2cc(C(=O)NCCCN3CCOCC3)sc21 | 18µM | 16µM | n | n | n
COc1ccc(CCn2c(=N)c(C(=O)NC3CCCC3)cc3c(=O)n4ccccc4nc32)cc1 | 3.3µM | 4.1µM | n | -83 | n
CCOC(=O)Nc1ccc2c(c1)Sc1ccccc1N2C(=O)CCN1CCOCC1 | n | n | n | n | n
COc1ccc(NC(=O)c2cccc3c2C(=O)N(C2CCCCC2)C3)cc1 | 18.4µM | 18.4µM | n | n | n
O=C(C1CCCCC1)N1CCOc2ccc(CN3CCN(Cc4ccccn4)CC3)cc2C1 | n | n[9.04 µM] | x | x | x
COc1cccc(/C=C/c2nc(C#N)c(NCCN(C)C)o2)c1 | u | n | x | x | x
COc1ccc(C(=O)Nc2ccc(N3CCN(C)CC3)cc2)cc1[N+](=O)[O-] | n | n | n | n | n
